KCNQ2 block: inhibitors of rat KCNQ2 potassium channel; CHO-K1 KCNQ2, FluxOR thallium flux, 20 min; stronger effect = lower value; hit rate 1.1% among 310,000; B-score at 10 µM;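 active means fluorescence ratio B-score at most minus 3 library SDs, with starting brightness B-score within 2 library SDs, cut at about -5.5 in these data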
KCNQ2 pot: KCNQ2 (rat) channel potentiation | O88943 | CHO-K1 KCNQ2, FluxOR thallium flux fluorescence; stronger effect = higher value | B-score at 10 µM | hit rate 0.54% among 310,000 | AID 2239;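 active means fluorescence ratio B-score at least 3 SD of library B-scores, with initial fluorescence B-score within 3 of them, cut at about 5.3 in these data; same plate scores as AID 2156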;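 further: B-score of peak minus minimum over baseline fluorescence ratio after K+ and Tl+ stimulus; positive B-score means potentiation of KCNQ2 with more thallium influx and brighter signal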
KCNQ2 inh conf: confirmation of rat KCNQ2 potassium channel inhibitors. shares compounds with KCNQ2 block. KCNQ2-expressing cells, thallium flux, inhibition; stronger effect = lower value. activity change, negative = inhibition, % at 10 µM. hit rate 57% among 1,000. AID 493025
KCNQ1 spec: human KCNQ1 activity in KCNQ2 inhibitor specificity screen | shares compounds with KCNQ2 block | KCNQ1-expressing cells, FluxOR thallium flux fluorescence; stronger effect = lower value | activity change, negative = inhibition, % at 10 µM | hit rate 15% among 1,000;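 active means activity change at least 3 SD of negative controls below their mean in both duplicate wells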;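 further: CHO cells stably transfected with KCNQ1 and depolarized by potassium stimulus; peak minus minimum fluorescence over baseline after thallium addition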
Target sequence (P51787 whole entry, looked up): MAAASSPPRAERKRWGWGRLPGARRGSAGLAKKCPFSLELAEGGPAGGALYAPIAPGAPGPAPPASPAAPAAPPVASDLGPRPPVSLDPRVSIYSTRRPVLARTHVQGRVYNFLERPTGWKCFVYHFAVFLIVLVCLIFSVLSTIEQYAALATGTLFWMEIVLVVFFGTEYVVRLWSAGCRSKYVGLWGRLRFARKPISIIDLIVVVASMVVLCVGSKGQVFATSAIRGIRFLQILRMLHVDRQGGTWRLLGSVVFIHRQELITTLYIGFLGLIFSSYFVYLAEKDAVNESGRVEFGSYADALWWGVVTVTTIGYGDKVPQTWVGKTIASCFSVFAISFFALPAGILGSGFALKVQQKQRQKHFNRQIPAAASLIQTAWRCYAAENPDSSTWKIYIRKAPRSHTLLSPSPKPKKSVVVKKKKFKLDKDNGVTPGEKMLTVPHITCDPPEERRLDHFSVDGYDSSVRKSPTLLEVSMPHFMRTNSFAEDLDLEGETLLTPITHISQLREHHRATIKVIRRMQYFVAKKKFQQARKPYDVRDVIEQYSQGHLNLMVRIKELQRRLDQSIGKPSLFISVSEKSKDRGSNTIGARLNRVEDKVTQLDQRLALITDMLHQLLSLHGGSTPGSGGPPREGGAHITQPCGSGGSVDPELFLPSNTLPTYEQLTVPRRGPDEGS
CHO Tl ctr: counter-screen for KCNQ2 inhibitors: effect in parental CHO cells; shares compounds with KCNQ2 block; activity change, % at 10 µM; thallium flux counter-screen; stronger effect = lower value; AID 493029; hit rate 14% among 1,000
KCNQ2 inh confirm: rat KCNQ2 inhibition confirmed by electrophysiology; shares compounds with KCNQ2 block; KCNQ2-expressing cells, automated patch clamp current; calls only at 10 µM; hit rate 49% among 550; AID 588531
Each line names hits and unclear results; the compound was inactive in the other large screens (follow-up assays come after a bar, where shown). Compounds with a hit are over-represented: about 1.6% of the library has one in this group of screens. Unless noted, how the calls were made is not given here.

COc1cc(CN(C)CC2CCCN(CCc3ccc(F)cc3)C2)c(Cl)cc1O (configuration not stated)	none
Cc1sc2nc(CN3CCN(c4ccc(O)cc4)CC3)[nH]c(=O)c2c1C	none
O=[N+]([O-])c1cccc(/C=N/Nc2nc(N3CCCCC3)nc(N3CCCCC3)n2)c1	KCNQ2 block -7.7 | KCNQ2 inh conf -34% | KCNQ1 spec inactive | CHO Tl ctr inactive | KCNQ2 inh confirm inactive
Cc1ccc(CNC(=O)C2CCCN(c3nc4ccccc4o3)C2)cc1 (configuration not stated)	none
CCC(Oc1ccccc1)C(=O)Nc1ccccc1N1CCCC1 (configuration not stated)	none (no result: KCNQ2 pot)
CCC1C(=NO)C(CC)C(c2ccccc2)NC1c1ccccc1 (configuration not stated)	KCNQ2 block -9.42 | KCNQ2 inh conf -39.0% | KCNQ1 spec inactive | CHO Tl ctr inactive | KCNQ2 inh confirm inactive
Cc1ccc(N2C(=O)CC(N3CCN(c4ccccn4)CC3)C2=O)cc1 (configuration not stated)	none (no result: KCNQ2 pot)
Cc1nnc(NC(=O)c2ccc(F)c(S(=O)(=O)N3CCCCC3)c2)s1	none
Nc1ccc2c(c1)ncn2CCCn1cnc2cc(N)ccc21	none (no result: KCNQ2 pot)
CCn1c(C(=O)N2CCC(Cc3ccccc3)CC2)cc2sccc21	KCNQ2 block -7.2 | KCNQ2 inh conf inactive | KCNQ1 spec inactive | CHO Tl ctr inactive
Cc1cccc2cc(C#N)c(SCC(=O)N3CC(=O)Nc4ccccc43)nc12	none
CC(NC(=O)CCC(=O)c1ccccc1)c1ccc(F)cc1 (configuration not stated)	KCNQ2 block -8.77 | KCNQ2 inh conf inactive | KCNQ1 spec inactive | CHO Tl ctr inactive
Oc1ccccc1OCc1nc2ccccc2s1	none (no result: KCNQ2 pot)
CCOc1ccc(OCCC(=O)N(CCC2=CCCCC2)c2c(N)n(Cc3ccccc3)c(=O)[nH]c2=O)cc1	none
COc1ccc(/C(N)=N/OC(=O)CSc2ccc(C)cc2)cc1OC	KCNQ2 block -9.2 | KCNQ2 inh conf inactive | KCNQ1 spec inactive | CHO Tl ctr inactive
Cc1cccc(CN2CCC(N3CC(C)OC(C)C3)CC2)c1 (configuration not stated)	none
N#Cc1ccc(-c2nc3ccccc3c(=O)n2O)cc1	none
CC(Oc1cccc(Cl)c1)C(=O)Nc1ccccc1N1CCCCC1 (configuration not stated)	KCNQ2 block -7.1 | KCNQ2 inh conf inactive | KCNQ1 spec inactive | CHO Tl ctr inactive
CCc1ccccc1N(CC(=O)NCCc1ccccc1)C(=O)CCC(=O)Nc1ccccn1	none
O=C(CSC1=NCCS1)NC(c1ccccc1)c1ccccc1	KCNQ2 block -8.2 | KCNQ2 inh conf -42% | KCNQ1 spec -34% | CHO Tl ctr -32% | KCNQ2 inh confirm active
Cc1ccccc1CNC(=O)c1ccccc1N(C)S(=O)(=O)c1ccccc1	KCNQ2 block -6.7 | KCNQ2 inh conf -40% | KCNQ1 spec -36% | CHO Tl ctr -28% | KCNQ2 inh confirm active
COc1cc(C(C[N+](=O)[O-])c2c(N)n(C)c(=O)n(C)c2=O)ccc1O (configuration not stated)	none (no result: KCNQ2 pot)
Cc1ccc(-c2nc3c4ccccc4ccn3c2CN2CCCCC2)cc1	none (no result: KCNQ2 pot)
CCN1C(=O)/C(=C/C=C2/Sc3ccccc3N2CCO)SC1=S	none (no result: KCNQ2 pot)
COc1ccc(C(=O)CCN2CCc3cc(OC)c(OC)cc3C2)cc1	KCNQ2 block -9.6 | KCNQ2 inh conf -32% | KCNQ1 spec inactive | CHO Tl ctr inactive | KCNQ2 inh confirm inactive
O=S(=O)(c1ccc(Cl)cc1)N1CCN(S(=O)(=O)N2CCCCCC2)CC1	none (no result: KCNQ2 pot)
O=[N+]([O-])c1cccc(OCCN2CCC(Cc3ccccc3)CC2)c1	KCNQ2 block -8.2 | KCNQ2 inh conf inactive | KCNQ1 spec inactive | CHO Tl ctr inactive
O=C(COc1ccc(Br)cc1Cl)NC(=S)N1CCc2ccccc21	none
CCn1c(SCC(=O)N2CCN(c3ccccc3)CC2)nnc1-c1cc2cc(Cl)ccc2o1	none
N=c1ccn(Cc2ccc([N+](=O)[O-])cc2)cc1	none
CCN(CC)S(=O)(=O)c1ccc(N2CCOCC2)c(NC(=O)c2cccc3ccccc23)c1	none (no result: KCNQ2 pot)
CCOC(=O)C1=NN(c2ccccc2)C2=NC(C)=C(C(=O)OC)C(c3cccs3)N12 (configuration not stated)	none (no result: KCNQ2 pot)

High-throughput results from PubChem BioAssay.
